# Compounds without any hit were thinned out: in the full panel of roughly 79,000, 15% have a hit. Active and inactive are the calls of the source. Cut-off read from the data, not from the text of the source: active = growth inhibition above about 70%; inactive = the rest. Where a SMILES comes first, the peptide text is derived from it.
# What was measured:
# [1] = NCI Yeast Anticancer Drug Screen. Data for the rad50 strain (AID 155);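 note: 0% = growth of vehicle-only cultures of the same strain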; conditions: S. cerevisiae rad50 strain growth inhibition; at 50.0 µM; hits give high values
# Method in brief: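 A DNA repair-deficient yeast mutant serves as the test organism; compound-induced growth inhibition is calculated against vehicle-treated cells.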
# [2] = NCI Yeast Anticancer Drug Screen. Data for the mec2-1 strain (AID 157); conditions: S. cerevisiae mec2-1 strain, at 50.0 µM, hits give high values
# Method in brief: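 Growth inhibition is read against vehicle-treated controls after compound exposure of the mec2-1 yeast strain, which is defective in DNA damage repair or cell cycle control.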
# [3] = NCI Yeast Anticancer Drug Screen. Data for the sgs1 mgt1 strain (AID 161);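 note: 0% = growth of cultures given vehicle only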; conditions: S. cerevisiae sgs1 mgt1 strain, at 50.0 µM, hits give high values
# Method in brief: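 Compounds are added to genetically altered yeast, and growth is compared with cultures given vehicle alone to give percent inhibition.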
# [4] = NCI Yeast Anticancer Drug Screen. Data for the cln2 rad14 strain (AID 165);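 note: 0% = growth equal to vehicle treated cultures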; conditions: S. cerevisiae cln2 rad14 strain, at 50.0 µM, hits give high values
# Method in brief: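 Growth inhibition, relative to vehicle-treated controls, is the read-out. The test organism is a yeast strain with defined genetic alterations, cln2 rad14.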
# [5] = NCI Yeast Anticancer Drug Screen. Data for the bub3 strain (AID 167); conditions: S. cerevisiae bub3 mutant strain, at 50.0 µM, hits give high values
# Method in brief: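 Inhibition values come from growth of compound-treated mutant yeast normalised to vehicle-treated controls.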
# [6] = NCI Yeast Anticancer Drug Screen. Data for the mlh1 rad18 strain (AID 175); conditions: S. cerevisiae mlh1 rad18 strain growth inhibition; at 50.0 µM; hits give high values
# Method in brief: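 Cells of a genetically altered yeast strain, deficient in DNA damage repair, were treated with compound. Their growth was then compared with that of vehicle-treated cultures to give inhibition.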
Compound,growth inhibition [1],growth inhibition [2],growth inhibition [3],growth inhibition [4],growth inhibition [5],growth inhibition [6]
O=C(NC(=O)c1ccc(Cl)c(Cl)c1)Nc1ccc(Cl)cc1,-1.45% (inactive),-13.8% (inactive),-6.35% (inactive),-32.6% (inactive),11.2% (inactive),8% (inactive)
CCN(CC)CCNc1cc(C)nc(/N=C(\N)Nc2ccc(Cl)cc2)n1,23.9% (inactive),1.05% (inactive),18.1% (inactive),-14.8% (inactive),11.6% (inactive),30.8% (inactive)
CCOC(=O)c1c(C)c(C(C)=O)c2ccccn12,-18.2% (inactive),-17.4% (inactive),-19.9% (inactive),-26.6% (inactive),5.4% (inactive),-2.7% (inactive)
CCSc1sc(=Nc2ccc(N=c3sc(C)c(SC)s3)cc2)sc1-c1ccc(C)cc1,-33.6% (inactive),-0.75% (inactive),-11.2% (inactive),-39.1% (inactive),2.25% (inactive),-5.2% (inactive)
CCOc1c(N=Nc2ccccc2C)c(C)nn1C(=S)SC,-1.2% (inactive),-2.2% (inactive),-15.4% (inactive),23.8% (inactive),-19.4% (inactive),15.7% (inactive)
CCC(=O)C(CC)c1ccccc1 (stereo not given),9.25% (inactive),-8% (inactive),-4.8% (inactive),2.2% (inactive),4.4% (inactive),4.55% (inactive)
CC(=O)OCC1OC(n2cnc3c(N)ncnc32)CC1OC(C)=O (stereo not given),-1.7% (inactive),-1.75% (inactive),-1.25% (inactive),-47.5% (inactive),15.5% (inactive),-18.6% (inactive)
C/C(CC(=O)NCCc1ccccc1)=N\NS(=O)(=O)c1ccc(C)cc1,37.1% (inactive),-6.6% (inactive),10.2% (inactive),28.3% (inactive),-4.2% (inactive),8% (inactive)
CC1(C)C2CCC(=O)C1C(OCc1ccccc1)C2 (stereo not given),-22.1% (inactive),15.7% (inactive),-21.1% (inactive),-0.85% (inactive),-11.6% (inactive),-47.4% (inactive)
CC(C)CC(=O)OC1=C(OC(=O)CC(C)C)C(=O)C(OC(=O)CC(C)C)=C(OC(=O)CC(C)C)C1=O,36.9% (inactive),15.3% (inactive),39.3% (inactive),29.6% (inactive),7.9% (inactive),25.3% (inactive)
Nc1c2cc3ccc2nc2ccc(cc12)OCCOCCOCCOCCOCCOCCO3,-3.05% (inactive),-16.1% (inactive),-9.55% (inactive),-12% (inactive),-0.35% (inactive),-21.2% (inactive)
OCC(Cl)(Cl)C(Cl)(Cl)CO,8.2% (inactive),-14.5% (inactive),-12.7% (inactive),-0.95% (inactive),-28.6% (inactive),-17.8% (inactive)
Cc1cc(N=Cc2cccs2)cc(Cl)c1O,21.7% (inactive),14.4% (inactive),5.05% (inactive),12.2% (inactive),41.8% (inactive),24.8% (inactive)
CCCCC(=O)c1ccc2ccccc2c1O,6.9% (inactive),-6.35% (inactive),3.9% (inactive),-18% (inactive),-6.3% (inactive),6.8% (inactive)
O=C(OCC1OC=C(OC(=O)c2ccccc2)C1OC(=O)c1ccccc1)c1ccccc1 (stereo not given),91.8% (active),11.7% (inactive),32.3% (inactive),24.9% (inactive),-1.85% (inactive),60% (inactive)
CC(C)(C)N(Cc1ccccc1)C(=O)Nc1ccccc1,6.45% (inactive),3.95% (inactive),21.5% (inactive),1.35% (inactive),32.3% (inactive),7.4% (inactive)
Cc1ccc(C2SC(N)=Nc3c2c(C)nn3C(=O)c2ccncc2)cc1 (stereo not given),-27.6% (inactive),-33.2% (inactive),-20% (inactive),-21.7% (inactive),-28% (inactive),-23.6% (inactive)
O=C(/N=C/c1c(O)c2ccccc2oc1=O)NC1CCCCC1,-16.1% (inactive),-9.2% (inactive),-25.9% (inactive),0.65% (inactive),-17.6% (inactive),-5.8% (inactive)
COC(=O)c1ccc(C(=O)c2ccccc2)cc1,-1.15% (inactive),9.15% (inactive),27.9% (inactive),5.55% (inactive),14.2% (inactive),7.7% (inactive)
O=C(O)c1cc(-c2ccccc2O)nc2ccccc12,-19.5% (inactive),-7.1% (inactive),-5.2% (inactive),16.3% (inactive),-1.35% (inactive),-1.5% (inactive)

Compound,growth inhibition [1],growth inhibition [2],growth inhibition [3],growth inhibition [4],growth inhibition [5],growth inhibition [6]
CCCCC(/C=C\C(=O)O)CC (stereo not given),29.7% (inactive),-6.1% (inactive),-11.8% (inactive),5.05% (inactive),5.75% (inactive),14.4% (inactive)
CC(C)CC(NC(=O)C(COC(C)(C)C)NC(=O)C(CSC(c1ccccc1)(c1ccccc1)c1ccccc1)NC(=O)OC(C)(C)C)C(=O)OC(C)(C)C (stereo not given),-16.1% (inactive),11.9% (inactive),-1.75% (inactive),-16.6% (inactive),-13.9% (inactive),8.05% (inactive)
CC1CCCCc2nc3c(c(=O)n21)CCCC3 (stereo not given),9.3% (inactive),-11.8% (inactive),34% (inactive),0.25% (inactive),25.6% (inactive),41% (inactive)
N#CCCN(CCC#N)S(=O)(=O)c1ccccc1,-3% (inactive),5.65% (inactive),-4.9% (inactive),-4.2% (inactive),14.1% (inactive),-15.6% (inactive)
O=C(O)C#Cc1ccccc1,25.7% (inactive),-27.9% (inactive),-1.8% (inactive),2.6% (inactive),-23.2% (inactive),0.3% (inactive)
CCOC1OC(C2COC(=O)O2)C(O)C1O (stereo not given),15.8% (inactive),10.6% (inactive),-3.85% (inactive),-71.2% (inactive),7.4% (inactive),-3% (inactive)
CCOC(=O)C1=NN(c2ccccc2)C(=O)/C1=C\n1ccc(=O)[nH]c1=S,-32.5% (inactive),-43.8% (inactive),-44.5% (inactive),-36.1% (inactive),-25.9% (inactive),-60.8% (inactive)
CCOC(=O)N1c2ccccc2OC1C#N (stereo not given),-17.3% (inactive),1.3% (inactive),-4.4% (inactive),-33.1% (inactive),51.3% (inactive),13.5% (inactive)
COc1cc([N+](=O)[O-])c2ncccc2c1,-15.9% (inactive),-16% (inactive),-7.6% (inactive),6.9% (inactive),-3.1% (inactive),18.1% (inactive)
CN(C)CCC1(C2=CCCC2)CC/C(=C\c2ccccc2)C1=O (stereo not given),16.9% (inactive),-17.8% (inactive),-5.6% (inactive),14.7% (inactive),-45.6% (inactive),2.5% (inactive)
NC(Cc1ccccc1)C(=O)NCC(=O)NC(Cc1ccccc1)C(=O)NCC(=O)O (stereo not given) (H-FGFG-OH; configuration not given here),-4.35% (inactive),-4.15% (inactive),-7.95% (inactive),-36.4% (inactive),-4.7% (inactive),4.2% (inactive)
N#Cc1nnn(-c2ccccc2)n1,24.2% (inactive),13.5% (inactive),2.9% (inactive),-15.7% (inactive),4% (inactive),22.5% (inactive)
Nc1ncnc2c1ncn2C[c-]1[c-][c-][c-][c-]1.[Fe].[c-]1[c-][c-][cH-][c-]1,-4.95% (inactive),-23.8% (inactive),-11.9% (inactive),-40.7% (inactive),-15.7% (inactive),-8.8% (inactive)
Cn1cnc([N+](=O)[O-])c1Sc1ccncc1S(N)(=O)=O,-5.65% (inactive),-14.4% (inactive),0.2% (inactive),2.1% (inactive),6.5% (inactive),-9.15% (inactive)
C1CCCCC2(CCCCCCCCC3(CCC1)OCCO3)OCCO2,-2% (inactive),-21.2% (inactive),-8.5% (inactive),25.6% (inactive),1.1% (inactive),-5.25% (inactive)
CCOc1ccc(NC(=S)N/C=C(/C#N)C(N)=O)cc1,-13.6% (inactive),-26.4% (inactive),-15.3% (inactive),-14.2% (inactive),-16.9% (inactive),-3.5% (inactive)
O=C(Nc1ccc(Cl)cc1C(F)(F)F)C(=O)C1CCCS1(=O)=O (stereo not given),-7.05% (inactive),-10.9% (inactive),-4.5% (inactive),12.9% (inactive),-6.4% (inactive),-8.8% (inactive)
O=C1C2=C(c3ccccc31)C(c1ccccc1Cl)N1C(=O)CSC1=N2 (stereo not given),67.9% (inactive),50.2% (inactive),53.5% (inactive),48.6% (inactive),53.8% (inactive),60% (inactive)
CC(=O)OCC(NC(=O)C(N)CC(=O)O)C(=O)NCC(=O)Oc1ccc([N+](=O)[O-])cc1 (stereo not given),13.9% (inactive),15.7% (inactive),11.8% (inactive),12% (inactive),1.9% (inactive),5.75% (inactive)
CC(=O)c1c(C)[nH]c(-c2ccccc2)c1NS(=O)(=O)c1ccc(N)cc1,-0.2% (inactive),-3.45% (inactive),25.4% (inactive),-13% (inactive),4% (inactive),8.95% (inactive)
